Experimental findings from PubChem BioAssay (EPA / NIEHS) are described below.

Results filed as inconclusive are left out. The source made the active and inactive calls. Rule for the calls: active = hit-call score of the fitted dose curve at least 0.9, where 1 is the maximum; inconclusive = response in the unintended direction; inactive = score below 0.9.

Glycogen synthase kinase-3 beta (Homo sapiens), sequence (P49841 whole entry, looked up): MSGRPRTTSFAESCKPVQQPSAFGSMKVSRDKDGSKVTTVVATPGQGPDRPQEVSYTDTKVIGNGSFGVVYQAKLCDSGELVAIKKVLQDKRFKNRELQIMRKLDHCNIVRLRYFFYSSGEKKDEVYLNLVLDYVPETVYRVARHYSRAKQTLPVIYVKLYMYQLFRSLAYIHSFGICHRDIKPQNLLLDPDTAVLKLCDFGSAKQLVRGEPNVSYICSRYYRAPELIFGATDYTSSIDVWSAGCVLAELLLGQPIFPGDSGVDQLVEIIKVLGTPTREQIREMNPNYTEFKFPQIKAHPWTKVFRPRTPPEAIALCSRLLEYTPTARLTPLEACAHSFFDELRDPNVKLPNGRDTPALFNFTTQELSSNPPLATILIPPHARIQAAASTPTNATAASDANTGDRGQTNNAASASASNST

This assay addresses Glycogen synthase kinase-3 beta (Homo sapiens) (UniProt P49841). The assay can be described thus: NVS_ENZ_hGSK3b: NovaScreen (NVS) Enzymatic Assay for human Glycogen Synthase Kinase-3 beta (GSK3b) (AID 2283165). Here is the method: NVS_ENZ_hGSK3b is a biochemical, single-readout assay that uses extracted gene-proteins in a cell-free assay. Measurements were taken 1 hour after chemical dosing in a 384-well plate.NVS_ENZ_hGSK3b is one of one assay component(s) measured or calculated from the NVS_ENZ_hGSK3b assay. It is designed to make measurements of enzyme activity, a form of enzyme reporter, as detected with fluorescence intensity signals by Fluorescence and electrophoretic mobility shift technology.Data from the assay component NVS_ENZ_hGSK3b was analyzed into 1 assay endpoint. This assay endpoint, NVS_ENZ_hGSK3b, was analyzed in the positive analysis fitting direction relative to DMSO as the negative control and baseline of activity. Using a type of enzyme reporter, loss-of-signal activity can be used to understand changes in the enzymatic activity as they relate to the gene GSK3B. Furthermore, this assay endpoint can be referred to as a primary readout, because this assay has produced multiple assay endpoints where this one serves a enzymatic activity function. To generalize the intended target to other relatable targets, this assay endpoint is annotated to the kinase intended target family, where the subfamily is serine/threonine kinase.
Binding assays used specific radioligands (tritiated, iodinated) with non-radioactive competitive displacement ligands in agonist or antagonist protocols (as indicated) and various reference compounds and inhibitors to titrate specific binding to receptors and transporters. Most enzyme assays (CYPs, kinases, phosphatases, proteases, HDACs) used recombinant protein and specific substrates (fluorescence mostly, some colorimetric and radioactive) and inhibitors, followed by a biochemical separation of substrate and product. All assays for the biochemical HTS were initially run in duplicate at a single concentration (10 uM for CYP450 assays and 25 uM for all others). Assay-chemical combinations meeting a pre-defined threshold (e.g., 30% inhibition and other criteria defined below) were then run in singleton concentration-response format with maximum concentration of 20 uM for CYPs and 50 uM for all others. Each assay was run with positive and negative controls, and concurrent controls on every plate. The follow-up (secondary) screen tested active chemical-pairs in concentration series, as well as a few additional assays not tested in the primary screen, some selected negative inactives, and several cases re-run in the concentration series for confirmatory purposes.
Consider `CC[C@H](C)C(=O)O[C@H]1C[C@@H](C)C=C2C=C[C@H](C)[C@H](CC[C@@H]3C[C@@H](O)CC(=O)O3)[C@H]21`, for which the call was inactive.

With `Clc1nc(Cl)c(Cl)c(Cl)c1Cl`, the compound was called inactive. As for `O=P(OC(CCl)CCl)(OC(CCl)CCl)OC(CCl)CCl`, the call was inactive. `COCCOc1cc2cc(C(=O)NC3CCN(C(C)C)CC3)n(CC(=O)Nc3ccc(Cl)cn3)c2cn1`: the call was inactive. On the same count and under the same terms, next, `CC1=CC(=O)CC(C)(C)C1`: “inactive”. `Cc1ccc(N)cc1O`: the outcome was inactive. Take `CNS(=O)(=O)c1cc(C(=O)N2CCC(CCN3C4CCC3CC(n3c(C)nc5ccccc53)C4)(c3cccc(F)c3)CC2)c(Cl)cc1F` (stereo not given): the call was inactive.

With `CCc1cc(SCc2sc(-c3ccc(C(F)(F)F)cc3)nc2CN2CCN(c3ccc(OC)cc3)CC2)ccc1OCC(=O)O`, the outcome was inactive.

Turning to `CCCCCCCCO`, the compound was called inactive. As for `Nc1nc2ncc(CNc3ccc(C(=O)N[C@@H](CCC(=O)O)C(=O)O)cc3)nc2c(=O)[nH]1`, the concentration at half-maximal activity (AC50) was 41100 nM (active). On to `COc1ccc2sc(C(=O)Nc3nnn[nH]3)c(OC(C)C)c2c1`, for which the half-maximal activity concentration (AC50) is 1420 nM (active).

For `CN(C)c1ccc(N=NS(=O)(=O)O)cc1`, the call was inactive. On to `CC1(C)C(=O)N(Br)C(=O)N1Br`, for which the compound was classed as inactive. Still for that read-out and setting: next, `CC(C)=CCCC(C)CCO` (stereo not given): “inactive”; `CC(C)=CCC/C(C)=C/CO`: “inactive”.

For the compound `O=C(OC[C@H]1O[C@@H](OC(=O)c2cc(O)c(O)c(OC(=O)c3cc(O)c(O)c(O)c3)c2)[C@H](OC(=O)c2cc(O)c(O)c(OC(=O)c3cc(O)c(O)c(O)c3)c2)[C@@H](OC(=O)c2cc(O)c(O)c(OC(=O)c3cc(O)c(O)c(O)c3)c2)[C@@H]1OC(=O)c1cc(O)c(O)c(OC(=O)c2cc(O)c(O)c(O)c2)c1)c1cc(O)c(O)c(OC(=O)c2cc(O)c(O)c(O)c2)c1`, the AC50 was 0.698 nM (active).

As for `CCN(C(=O)c1cc(C)cc(OC[C@H](C)Nc2ccncc2)c1)C(C)C`, the compound was classed as inactive. On the same count and under the same terms, next, `CC(C)=CCCC(C)=CC=O`: “inactive”; `CCCC(=O)OCC`: “inactive”.

`O=C1OC(=O)C2C3C=CC(C3)C12` (stereo not given): the compound was called inactive. With `CCOC(=O)COc1ccc2c(c1)CC(NCC(O)c1cccc(Cl)c1)CC2` (stereo not given), the result was inactive. Consider `COc1cccc(-c2ccc(/C=C\CN3CCCCCC3)cc2Cl)c1`, for which the compound was classed as inactive. With `Cc1ccc(S(=O)(=O)O)cc1C`, the result was inactive. The same measure, in the same setting: next, `CN(C)c1ccc(Cc2ccc(N(C)C)cc2)cc1`: “inactive”; `O=C(O)c1cc(N=Nc2ccc(S(=O)(=O)Nc3ccccn3)cc2)ccc1O`: “inactive”.

One may read the AC50 as the concentration at which the activity in the assay is half-maximal.
